From PubChem
Mcl1-Bid inh: Mcl-1/Bid interaction inhibition | inhibition, % at 21.7 µM | actives 0.97% (n = 220,000) | TR-FRET Mcl-1/Bid-Dy647 peptide binding, 1536-well | Q07820;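 active means compounds that cut the binding signal by more than half at the single screening dose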;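 further: His-tagged Mcl-1 with europium anti-His antibody binding Bid BH3 peptide; 0% = Mcl-1 plus peptide wells and 100% = peptide-only wells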
BCLXL inh: blocks human Bcl-xL binding to Bim BH3 peptide | Q07817 | GST-Bcl-xL / FITC-Bim BH3 peptide fluorescence polarization | inhibition, % at 10.9 µM | actives 0.7% (n = 320,000) | AID 2129;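 active means inhibition above the mean of all tested compounds plus 3 SD, cutoff set per campaign, cut at about 30% in these data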;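 further: 0% = DMSO wells and 100% = unlabeled Bim-BH3 peptide competitor; inhibitors lower millipolarization by displacing the labeled peptide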
Target sequence (Q07817 whole entry, looked up): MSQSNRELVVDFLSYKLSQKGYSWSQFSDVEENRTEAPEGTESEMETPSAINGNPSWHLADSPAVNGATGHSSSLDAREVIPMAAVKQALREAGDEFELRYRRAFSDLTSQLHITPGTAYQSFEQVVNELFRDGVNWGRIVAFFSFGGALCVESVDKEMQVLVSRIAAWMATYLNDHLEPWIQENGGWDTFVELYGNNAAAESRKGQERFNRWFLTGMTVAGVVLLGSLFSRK
Bim-Mcl-1: human Bim-Mcl-1 interaction inhibition; inhibition, % at 10 µM; Bead-based flow cytometry, Bim peptide-Mcl-1 binding; Q07820; actives 0.1% (n = 190,000); in the data active means inhibition above about 40%;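 further: 0% = no compound tracer wells and 100% = peptide blocker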
MCL1 BIM primary: MCL1-BIM-BH3 interaction inhibition (human) | actives 0.68% (n = 320,000) | GST-MCL1 / FITC-Bim-BH3 fluorescence polarization | Q07820 | AID 2057 | inhibition, % at 10.9 µM;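 active means inhibition above the mean inhibition of all tested compounds plus 3 SD, set per campaign, cut at about 40% in these data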;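 further: 0% = DMSO wells and 100% = unlabeled Bim-BH3 peptide control; higher means more loss of mP so more displacement of Bim peptide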
Mcl1 Noxa PPI: Mcl-1/Noxa interaction inhibition. Q07820. TR-FRET Mcl-1/Noxa peptide binding, 2 h. inhibition, % at 21.7 µM. actives 1.5% (n = 220,000). AID 1022;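 active means compounds that cut the protein-peptide binding signal by more than 50% relative to plate controls in a single-dose test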;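 further: His-tagged Mcl-1 with rhodamine Noxa BH3 peptide and terbium anti-His antibody; 0% = Mcl-1 plus Noxa peptide wells and 100% = peptide-only wells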
GLD-1 TGE inh: GLD-1-TGE RNA interaction inhibition (C. elegans); AID 2280; inhibition, % at 5.96 µM; actives 0.44% (n = 320,000); purified GLD-1 + fluorescein TGE RNA, fluorescence polarization; Q17339;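 active means percent inhibition above a per-plate cutoff, the plate mean of test compounds plus 3 SD, cut at about 30% in these data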;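 further: 0% = DMSO wells with GLD-1 and probe and 100% = wells lacking GLD-1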
Target sequence (Q17339 whole entry, looked up): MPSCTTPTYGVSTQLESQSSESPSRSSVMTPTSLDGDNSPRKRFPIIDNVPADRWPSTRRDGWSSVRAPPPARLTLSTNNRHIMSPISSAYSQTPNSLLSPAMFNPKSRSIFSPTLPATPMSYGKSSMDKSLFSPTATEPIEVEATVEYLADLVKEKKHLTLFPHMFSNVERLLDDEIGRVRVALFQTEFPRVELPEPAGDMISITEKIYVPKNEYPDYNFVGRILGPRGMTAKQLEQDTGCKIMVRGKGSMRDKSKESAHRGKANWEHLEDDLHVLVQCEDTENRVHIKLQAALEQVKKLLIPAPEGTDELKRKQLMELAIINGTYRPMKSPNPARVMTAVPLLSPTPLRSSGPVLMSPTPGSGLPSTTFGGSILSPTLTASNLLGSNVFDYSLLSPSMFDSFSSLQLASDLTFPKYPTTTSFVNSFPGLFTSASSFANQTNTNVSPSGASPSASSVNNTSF
* = called active by the depositor; nt = not tested or not shown. Rows were chosen to be rich in hits. Some 2.3% of all compounds tested hit in one or more screens of this group.

SMILES | Mcl1-Bid inh | BCLXL inh | Bim-Mcl-1 | MCL1 BIM primary | Mcl1 Noxa PPI | GLD-1 TGE inh
Nc1c(S(=O)(=O)c2ccccc2)c2nc3ccccc3nc2n1CCN1CCOCC1 | -11 | 11 | -2 | 17 | 28 | -8
Cc1ccc(S(=O)(=O)NC(=O)Nc2cccc(C)n2)cc1 | -6 | -5 | nt | -8 | -9 | 4
C=C(C)C(=O)Nc1cccc(C2=NOC3(C2)C[C@@H](C(N)=O)N(C(=O)CCCCC)C3)c1 (stereo partly drawn) | -100 | 8 | nt | 5 | 69* | -5
O=C(c1ccc2c(c1)N(Cc1cccc(Cl)c1)C(=O)c1ccccc1S2(=O)=O)N1CCN(c2ccccn2)CC1 | 11 | 5 | 0 | 3 | -4 | 0
COc1ccc2nc(NC(=O)/C=C/c3ccc4c(c3)OCO4)sc2c1 | 51* | 5 | 1 | 17 | 0 | -1
CCOc1ccc(/C=C/[N+](=O)[O-])c2ccccc12 | 45 | -3 | 0 | 7 | 76* | 1
Cc1ccc(C(=O)NCC(=O)NNC(=O)CN(C)S(=O)(=O)c2ccc(Cl)cc2)s1 | nt | 3 | nt | 0 | nt | 4
CCOC(=O)C1CCN(CC(=O)N2C(C)CCCC2C)CC1 (stereo not drawn) | 65* | -1 | -1 | -4 | 30 | 4
O=Cc1[nH]c2ccccc2c1N(C(=O)CCl)c1ccc([N+](=O)[O-])cc1 | -60 | 4 | nt | 2 | 92* | 1
CC(C)(C)NC(=O)c1sccc1C(=O)O | 90* | 5 | 0 | 0 | 54* | -6
O=C(Cn1c(=O)n(Cc2ccco2)c(=O)c2c3c(sc21)CCCCC3)Nc1ccccc1 | -17 | 7 | 0 | 14 | 41 | 6
COc1cccc2sc(/N=C/N(C)C)nc12 | 56* | -2 | nt | 6 | 26 | 2
NC1=NS(=O)(=O)NC1c1ccc(F)cc1 (stereo not drawn) | -2 | -1 | 0 | 1 | -22 | 5
O=C1N/C(=N\N=C\c2cccnc2)SC1Cc1ccc(SC(F)F)cc1 (stereo not drawn) | -11 | 2 | -2 | 6 | -34 | 0
CN(C)c1ccc(NC(=O)/C=C/c2ccccc2Cl)cc1 | -17 | -1 | -3 | 14 | 77* | 3
CCc1ccc(NC(=O)c2ccnc(C(C)(C)C)c2)cc1 | 101* | -1 | 1 | 7 | -2 | 5
Cn1cc(C(=O)N/N=C/c2c(O)ccc3ccccc23)ccc1=O | -86 | 4 | -2 | -2 | 58* | -75
c1ccc2oc(-c3csc(N4CCOCC4)n3)cc2c1 | -23 | 1 | -1 | 1 | 10 | -3
CCc1nccn1CCC(=O)NC1CC(C)(C)Cc2c1cnn2-c1cccc(F)c1 (stereo not drawn) | nt | 6 | nt | 9 | nt | 3
CCCc1ccc(C(=O)CN2C(=O)C(=O)N(C3CCCC3)C2=O)cc1 | nt | 1 | nt | 0 | nt | 6
O=C(CSc1ccccc1)Nc1ccccc1C(=O)O | 56* | 1 | 2 | 0 | 39 | 7
N#CC1CC(c2ccccc2)=NN1c1ccccc1[N+](=O)[O-] (stereo not drawn) | -19 | 6 | 0 | 1 | 19 | 5
COc1ccc(C(=O)Nc2nc3cc(OC)c(OC)cc3c(=O)[nH]2)cc1 | 99* | 4 | 10 | 5 | -8 | 8
Cc1ccc(NC(=O)COC(=O)c2cccc(N3C(=O)c4ccccc4C3=O)c2)cc1 | -61 | 5 | nt | 7 | 1 | 2
COc1cccc(C2c3[nH]c4ccccc4c3C[C@H]3C(=O)N(CCCO)CC(=O)N23)c1OC (stereo partly drawn) | nt | 1 | nt | -2 | nt | 1
SMILES | Mcl1-Bid inh | BCLXL inh | Bim-Mcl-1 | MCL1 BIM primary | Mcl1 Noxa PPI | GLD-1 TGE inh
Cc1cc(Br)c(NC(=O)COC(=O)CC2CC3CCC2C3)c(Br)c1 (stereo not drawn) | nt | nt | nt | nt | nt | 9
Cc1ccc(CCC(=O)Nc2ccccc2C(=O)O)o1 | nt | 6 | nt | 9 | nt | 7
O=C(NC(=S)Nc1ccc(S(=O)(=O)N2CCCCC2)cc1)c1cccs1 | 96* | 4 | 0 | 16 | 1 | 1
O=C(NNc1c2ccccc2nc2ccccc12)c1ccc(Cl)cc1 | nt | 3 | nt | 8 | nt | -11
CCN(CC)CCNC(=O)c1ccc(NC(=O)c2ccc3c(c2)CCC3)cc1 | nt | 48* | nt | 22 | nt | 14
Cc1nn(Cc2ccccc2)c(C)c1NC(=O)CSc1nc2c(c(C(F)(F)F)n1)CCc1ccccc1-2 | 64* | 2 | 3 | -8 | -15 | 6
CCCCCCn1nc(C(=O)Nc2nc3c(s2)CCCC3)c2ccccc2c1=O | 10 | -2 | 45* | 0 | 25 | 5
Cc1cc(=O)oc2cc(NC(=O)C(C)Oc3cccc(Cl)c3)ccc12 (stereo not drawn) | nt | -2 | nt | -3 | nt | 14
C=CCN1C(=O)c2cccc3c(N4CCCCC4)ccc(c23)C1=O | -15 | 1 | 0 | -12 | -5 | 151*
Cc1nc(NC(=O)c2cccc(-c3cc4ccccc4oc3=O)c2)ccc1Br | 58* | 0 | -4 | -2 | -34 | 8
COc1cccc2[nH]c3c(N4CCc5ccccc5C4)ncnc3c12 | -13 | 8 | nt | 1 | 62* | 0
Cc1ccc2[nH]c(O)c(N=NC(=O)c3ccc(NS(=O)(=O)c4cccs4)cc3)c2c1 | 11 | 12 | nt | 19 | 71* | 7
CC(CCc1ccccc1)NS(=O)(=O)c1ccccc1F (stereo not drawn) | nt | -2 | nt | 1 | nt | 8
N#C/C(=C\Nc1ccc2cn[nH]c2c1)c1nc(-c2ccc(Cl)cc2)cs1 | 58* | -6 | 1 | -15 | 53* | -9
C#CCOCCOCCOCCNc1nc(N2CCN(C(=O)[C@H](Cc3cc4ccccc4[nH]3)n3cc([C@@H](N)CC(C)C)nn3)CC2)nc(N2CCN(C(=O)[C@H](Cc3cc4ccccc4[nH]3)n3cc([C@@H](N)CC(C)C)nn3)CC2)n1 | 75* | 5 | 0 | -8 | 54* | -9
OC(CNCC(c1ccco1)N1CCCCC1)c1ccccc1 (stereo not drawn) | 63* | -1 | 1 | 0 | 21 | 0
COC(=O)[C@]1(C)N[C@H](CN(C)C(=O)c2ccc(C)cc2)[C@@H]2C(=O)N(Cc3ccccc3)C(=O)[C@@H]21 | nt | nt | nt | nt | nt | 5
CC(C)OCCCn1c(-c2ccco2)nc2nc3ccccc3nc21 | -11 | 35* | 0 | 25 | 23 | 14
CCN(CC(=O)Nc1ccc2c(c1)OCCO2)C(=O)c1cccc(OCC(C)C)c1 | nt | 1 | nt | 5 | nt | 1
CC1CCc2sc(C(=O)Nc3ccc(N4CCOCC4)cc3)cc2C1 (stereo not drawn) | -28 | 6 | 0 | 0 | 52* | -6
CC(=O)Nc1ccc(N(C(=O)CNC(=O)c2ccco2)C(C(=O)NC2CCCC2)c2ccco2)cc1 (stereo not drawn) | nt | 6 | nt | 6 | nt | 4
Oc1ccc(Br)cc1-c1cc(-c2ccccc2)n[nH]1 | 1 | 6 | -4 | 3 | 23 | 5
CCc1nc(-c2ccccc2)c2ccccn12 | 9 | 5 | 0 | -1 | 62* | -1
CCN1C(=O)[C@H]2[C@@H](c3ccc(-c4ccc(Cl)c(Cl)c4)c(OC)c3)N3CCCC[C@@]3(C(=O)OC)[C@H]2C1=O | nt | nt | nt | nt | nt | 6
Cc1csc(N/N=C/c2ccc(O)c([N+](=O)[O-])c2)n1 | -70 | 19 | -1 | 28 | 55* | 5
CCOC(=O)c1c(CSC(=N)N)n(-c2ccc(Br)cc2)c2cc(Br)c(OC(C)=O)cc12 | 0 | nt | 7 | nt | 65* | nt
